Each structure is given as a SMILES string. Among all 5,400 compounds or so, about 190 (3.5%) showed an effect of 50% or more. The full list was thinned out, with strong results kept by preference. Positions of bridges follow the written chain, without caps; N, C: chain ends. Non-standard residues stand in square brackets, D forms with d. Residues, ends and D or L forms follow the SMILES beside them. *: point of attachment. Heptanoyl(5-Me) = CCC(C)CCCC(=O)*; Dab = NCC[C@H](N)C(=O)O

For this assay, the system named is Vero-E6. Put plainly: primary screen, phospholipidosis by LipidTOX staining; higher = more effect of the substance. Particulars: 10 µM. The essentials: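 Single-concentration screen at 10 μM, with DMSO 0.1 v/v % and amiodarone 10 μM as controls. Read-out is LipidTOX Red phospholipid staining, which tolerates aldehyde fixation, in Vero-E6 cells.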
In the case of `O=C([O-])P(=O)([O-])[O-]`, the result_ITMP was -2.03%. `O=C(Nc1ccc(CN2CCOCC2)cc1)c1ccc(-c2cccc(Cl)c2)o1`: the result_ITMP amounted to 56.3%.

With `COc1ccccc1N1CCN(CCCCNC(=O)c2ccc3ccccc3c2)CC1`, the result_ITMP is given as 34.4%. For `C=C1/C(=C\C=C2/CCC[C@]3(C)[C@@H]([C@H](C)CCCC(O)(C(F)(F)F)C(F)(F)F)CC[C@@H]23)C[C@@H](O)C[C@@H]1O`, the result_ITMP was determined as 0.82%. In the case of `CC1(C)[C@@H]2CC[C@@]1(C)C(=O)C2` [R4A_0000828_001 / SPE_K15714472], the result_ITMP is listed as -1%. On to `CC(C)Oc1ccc(-c2nc(-c3cccc4c3CCC4NCCC(=O)O)no2)cc1C#N` (stereo not shown), for which the result_ITMP was -0.21%. With `CC(O)(P(=O)([O-])O)P(=O)([O-])O`, the result_ITMP is given as -0.98%.

On to `CC(C)CCC[C@@H](C)[C@H]1CC[C@H]2[C@@H]3CCC4=CC(=NO)CC[C@]4(C)[C@H]3CC[C@]12C`, for which the result_ITMP is given as -0.61%. In the case of `CCN(CC)CCO[C@H]1CC[C@@]2(C)C(=CC[C@@H]3[C@@H]2CC[C@]2(C)C(=O)CC[C@@H]32)C1` it was 61%.

In the case of `CN1CCN(Cc2ccc(Nc3ncc(Cl)c(Nc4ccccc4S(=O)(=O)N(C)C)n3)cc2)CC1`, the result_ITMP stood at 1.65%. As to `CC1(S(=O)(=O)[O-])CC(=O)c2ccccc2C1=O` (stereo not shown), the result_ITMP stood at -0.84%. As for `CCN(CC)CCOc1ccc(Cc2ccccc2)cc1`, the result_ITMP is 30.2%. With `CCc1cccc(CC)c1NC(=O)c1nn(C)c2c1CCc1cnc(Nc3ccc(C(=O)NC4CCN(C)CC4)cc3OC(F)(F)F)nc1-2`, the result_ITMP is 7.96%. As to `O=C(O)COc1nn(Cc2ccccc2)c2ccccc12`, the result_ITMP is on record as 0%.

For the molecule `C=C1/C(=C\C=C2/CCC[C@]3(C)[C@@H]([C@H](C)/C=C/[C@@H](O)C4CC4)CC[C@@H]23)C[C@@H](O)C[C@@H]1O`, the result_ITMP is -1.18%. For the molecule `CN(C)CC/C=C1\c2ccccc2Sc2ccc(Cl)cc21`, the result_ITMP turned out to be 51.1%. In the case of `Cc1c(-c2ccc(O)cc2)n(Cc2ccc(OCCN3CCCCCC3)cc2)c2ccc(O)cc12` it was 57.2%; in that of `CN(CC[C@@H](Oc1ccc(-c2ccccc2)cc1)c1ccc(F)cc1)CC(=O)O`, 0.25%; in that of `O=S(=O)(c1ccccc1)c1cnc2c(N3CCNCC3)cccc2c1`, 39.6%.

On to `CCCC(=O)c1cc(F)ccc1OCC(O)CNC(C)(C)C` (stereo not shown), for which the result_ITMP is 20.3%.

As for `COC(=O)N[C@H](C(=O)N1CCC[C@H]1c1ncc(-c2ccc3c(c2)O[C@@H](c2ccccc2)n2c-3cc3cc(-c4cnc([C@@H]5CCCN5C(=O)[C@@H](NC(=O)OC)C(C)C)[nH]4)ccc32)[nH]1)C(C)C`, the result_ITMP was 3.24%. As for `CCOC(=O)c1ccc(OCCC2CCN(c3ccc(C)nn3)CC2)cc1`, the figure is -2.25%; as for `CNC(=O)c1nn(C)c2c1C(C)(C)Cc1cnc(Nc3ccc(N4CCN(C)CC4)cc3)nc1-2`, 54.6%. As for `CC1(C)[C@@H]2C[C@@H](O)[C@@](C)(O)[C@H]1C2`, the figure is -10.7%; as for `COc1ccc(C(=O)NCc2ccc(OCCN(C)C)cc2)cc1OC`, 6.48%; as for `CCCCC[C@H](O)/C=C/[C@@H]1[C@H]2C/C(=C/CCCC(=O)[O-])O[C@H]2C[C@H]1O`, 0.37%. As to `COc1cc2c(cc1O)C(CCc1ccc(Cl)cc1)N(C)CC2` (stereo not shown), the result_ITMP was 64%. In the case of `COc1ccc(CCN(C)CCCN2CCc3cc(OC)c(OC)cc3CC2=O)cc1OC` it was -1.11%; in that of `COc1ccc2cccc(N3CCN(CCNC(=O)c4ccc(F)cc4)CC3)c2c1`, 14%; in that of `CCC(C)[C@H]1O[C@]2(C=C[C@@H]1C)C[C@@H]1C[C@@H](C/C=C(\C)[C@@H](OC3C[C@H](OC)C(O[C@H]4C[C@H](OC)[C@@H](O)[C@H](C)O4)[C@H](C)O3)[C@@H](C)/C=C/C=C3\CO[C@@H]4[C@H](O)C(C)=C[C@@H](C(=O)O1)[C@]34O)O2` (stereo partly shown), -3.77%. In the case of `COc1ccc2[nH]c3nnc(C)c-3c(NCCOCCO)c2c1` it was -1.31%; in that of `CCn1c2ccccc2c2cc(CNC)ccc21`, 73.3%; in that of `NC(N)=NCCC[C@@H](N)C(=O)N[C@@H](CCCN=C(N)N)C(=O)N1CCC[C@H]1C(=O)N1C[C@H](O)C[C@H]1C(=O)NCC(=O)N[C@@H](Cc1cccs1)C(=O)N[C@@H](CO)C(=O)N1Cc2ccccc2C[C@@H]1C(=O)N1[C@H](C(=O)N[C@@H](CCCN=C(N)N)C(=O)O)C[C@@H]2CCCC[C@@H]21`, -1.28%. With `CCC(C)CCCC(=O)N[C@@H](CCN)C(=O)N[C@H](C(=O)N[C@@H](CCN)C(=O)N[C@H]1CCNC(=O)[C@H]([C@@H](C)O)NC(=O)[C@H](CCN)NC(=O)[C@H](CCN)NC(=O)[C@H](CC(C)C)NC(=O)[C@@H](CC(C)C)NC(=O)[C@H](CCN)NC1=O)[C@@H](C)O` (stereo partly drawn) [R4A_0005175_001 / SPE_A18924964] ({Heptanoyl(5-Me)}-[Dab]T[Dab][Dab][Dab][dL]L[Dab][Dab]T; lactam 4-C), the result_ITMP is -1.3%.

As for `Fc1ccc(C(OCCN2CCN(CCCc3ccccc3)CC2)c2ccc(F)cc2)cc1`, the result_ITMP is reported as 24.8%. For the molecule `C[C@H]1O[C@@H](O[C@H]2CC[C@@]3(C)[C@H](CC[C@@H]4[C@@H]3C[C@@H](O)[C@]3(C)[C@@H](C5=CC(=O)OC5)CC[C@]43O)C2)C[C@H](O)[C@@H]1O[C@H]1C[C@H](O)[C@H](O[C@H]2C[C@H](O)[C@H](O[C@@H]3O[C@H](CO)[C@@H](O)[C@H](O)[C@H]3O)[C@@H](C)O2)[C@@H](C)O1`, the result_ITMP is on record as -9.7%.

As to `CNC(=O)c1ccccc1Nc1cc(Nc2ccc(N3CCOCC3)cc2OC)ncc1C(F)(F)F`, the result_ITMP was 10.6%. Regarding `CN1CCC(=C2c3ccccc3CC(=O)c3sccc32)CC1`, the result_ITMP is on record as 29%.

Consider `CCCN(CCC)C(=O)C(CCC(=O)[O-])NC(=O)c1ccccc1` (stereo not shown), for which the result_ITMP is on record as -3.27%.

Take `CC1(C)CCC[C@]2(C)[C@H]3CC(=O)O[C@]3(C)CC[C@@H]12`: the result_ITMP is recorded as 1.48%. In the case of `Cc1cccc(C)c1NC(=O)CN1CCCCCC1` it was -0.91%; in that of `Cc1ccc(-c2n[nH]c3c2C(c2cccc(O)c2)N(c2ccc(C(=O)O)cc2)C3=O)cc1` (stereo not shown), 0.62%; in that of `Cc1cccc(C)c1-n1c(=O)c2cnc(Nc3ccc(N4CCN(C)CC4)cc3)nc2n2c3ccccc3nc12`, 81.7%.

Values taken from PMC13083723 (Patterns, 2026).
